E-sel TNF inh: E-selectin induction blockers in HUVEC – imaging, immunofluorescence, high content, primary screen. HUVEC TNFa-induced E-selectin immunofluorescence. inhibition, % at 2 µM. 120,000 compounds, 0.71% hits. AID 1246, 2008;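 active = inhibition above the batch mean plus 3 SD, and confirmed as a hit on visual image review, cut at about 43% in these data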;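 note: 0% = TNF-stimulated DMSO wells and 100% = unstimulated control wells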
TNFa cytotox: cytotoxicity in TNFa-stimulated HUVEC, primary screen, cytotoxicity control for VCAM1 expression modulator project, imaging, Hoechst nuclei count; 93,000 compounds, 0.17% hits; cell count reduction, % at 2 µM; AID 848, 2007; HUVEC TNFalpha-stimulated, Hoechst cell count;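 active = cell count reduction exceeding the screen mean by over 5 SD, scaled to untreated wells per plate, cut at about 78% in these data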;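 note: cells counted after 24 h of TNF alpha exposure following the 1 h pretreatment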
VCAM1 TNFa inh: inhibitors of TNFa-induced VCAM1 expression, primary screen, imaging, HUVEC, TNFa stimulus, immunofluorescence; inhibition, % at 2 µM; AID 802, 2007; HUVEC TNFa-induced VCAM-1 immunofluorescence, high-content imaging; 95,000 compounds, 0.48% hits;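 active = inhibition above the batch mean plus 3 SD, with images confirmed as a hit by eye, cut at about 37% in these data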;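 note: 0% = TNF-stimulated DMSO wells and 100% = unstimulated control wells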
F-actin modifier: modifiers of F-actin cytoskeleton organization, primary screen, imaging, HUVEC, phalloidin staining, high-content imaging. AID 836, 2007. inhibition, % at 2 µM. 91,000 compounds, 0.18% hits. HUVEC TNFa F-actin phalloidin imaging;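 active = inhibition above the batch mean plus 3 SD and confirmed as a hit by visual image inspection, cut at about 30% in these data, passing the limit was not always enough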
An asterisk follows results filed as active; ? = inconclusive; · = not tested or not shown. Shown are actives, neighbours in structure and some others; about 1.1% of the full set was active somewhere.

SMILES	E-sel TNF inh	TNFa cytotox	VCAM1 TNFa inh	F-actin modifier
NC(=O)CN(c1ccc(Cl)cc1)S(=O)(=O)c1ccccc1	-6	·	·	·
COc1ccc(/C=N/OCC(=O)N2CC3(C)CC2CC(C)(C)C3)cc1 (stereo unspecified)	-18	-15	5	-11
CS(=O)(=O)N(CCc1ccccc1)CC(=O)NCc1ccco1	12	8	0	2
Cc1cc(C(N)=O)c2cc(Br)ccc2n1	8	-6	-17	-3
O=C1CC(O)(C(F)F)Oc2ccc3ccccc3c21 (stereo unspecified)	-39	7	33	4
CC1=NC(=O)C(N=Nc2cccc3ccccc23)N1c1ccccc1 (stereo unspecified)	-19	-1	11	-2
Cc1cccc(C(=O)NN2S(=O)(=O)c3ccccc3S2(=O)=O)c1	33	·	·	·
CN(Cc1ccccc1)C(=O)c1cc(-c2ccc(Br)cc2)on1	100*	·	·	·
CCCCn1cnc2c1c(=O)[nH]c(=O)n2CCCC	-5	-52	0	35*
CCOC(=O)C1=C(c2ccccc2)OC(N)=C(C#N)C1c1ccco1 (stereo unspecified)	-8	68	69*	33
CCCC(C(=O)NC1CCCC1)N(CCCN1CCOCC1)C(=O)c1snc(C(N)=O)c1N (stereo unspecified)	·	38	78*	-19
Cn1cc([N+](=O)[O-])c(C(=O)Nc2ccc(Br)cn2)n1	54*	-12	0	-2
COc1ccc(CNC(=O)C2CCCN(S(=O)(=O)c3c(C)n[nH]c3C)C2)cc1 (stereo unspecified)	18	-18	10	·
COc1ccccc1NC(=S)N(Cc1ccco1)Cc1cc2cccc(C)c2[nH]c1=O	61*	·	·	·
Cn1c(CCC(=O)OCC(=O)NCc2ccc3c(c2)OCO3)nc(=O)c2ccccc21	12	·	·	·
CCOC(=O)N1CCN(C(=O)c2ccc(OC)c(S(=O)(=O)N3CCOCC3)c2)CC1	-3	·	·	·
CCOC(=O)c1ccc(NS(=O)C23CC4CC(CC(C4)C2)C3)cc1 (stereo unspecified)	17	40	54*	-14
CC1=CC(C)(C)[N+](C)(C)c2ccc(C)cc21	-19	·	·	·
COC(=O)c1ccccc1NC(NC(=O)c1ccco1)C(=O)c1ccc(C)cc1 (stereo unspecified)	6	86*	62*	21
COC(=O)N/N=C\c1ccc(-c2cc(Cl)c(Cl)cc2Cl)o1	7	·	·	·
c1ccc(-c2nnc(CSc3nncs3)o2)cc1	4	-7	93*	13
COc1ccc(OC)c2sc(NC(=O)CCS(=O)(=O)c3ccccc3)nc12	93*	4	50*	7
Cc1ccccc1C(=O)Nc1ccccc1C(=O)N/N=C\c1ccco1	-18	0	14	-13
Cc1cc(C(=O)CN2C(=O)NC(c3ccccc3)(c3ccccc3)C2=O)c(C)n1Cc1ccco1	74*	5	0	27
COc1ccc(Cl)cc1NC(=S)NCc1ccco1	100*	10	18	7
SMILES	E-sel TNF inh	TNFa cytotox	VCAM1 TNFa inh	F-actin modifier
O=C(CSc1nnc(-c2cccs2)n1-c1ccccc1)N1CCOCC1	-9	-10	4	12
CCOc1ccc(NCc2nc3ccccc3n2CCOc2ccccc2)cc1	92*	·	·	·
Cc1[nH]c2ccccc2c1C(=O)C(=O)NCc1cccs1	-57	·	·	·
Cn1ccnc1C1CCCCN1C(=O)c1cc(COc2ccc(F)cc2Cl)on1 (stereo unspecified)	-24	·	·	·
CC(NC(=S)Nc1ccccc1Cl)C(c1cccs1)N1CCCC1 (stereo unspecified)	24	·	·	·
CC(C)c1ccc2[nH]c(O)c(N=NC(=O)c3cccc(S(=O)(=O)N4CCCCC4)c3)c2c1	12	·	·	·
CN(C(=S)Nc1ccc(Oc2ccccc2)cc1)c1ccc(O)cc1	87*	·	·	·
O=C(Nc1ccccc1)N1CCC(c2ccccc2)C1 (stereo unspecified)	21	-16	7	65*
Cc1c(NC(=O)c2c(F)cccc2F)c(=O)n(-c2ccccc2)n1C	30	-9	8	1
COc1cccc(C(=O)Nc2c(C)n[nH]c2C)c1	·	1	8	0
O=C(NC1CCCCC1)C(c1cccs1)N(C(=O)c1ccco1)c1ccc2c(c1)OCCO2 (stereo unspecified)	60*	8	-20	-28
CCN(CC)CCNC(=O)CS(=O)Cc1nc(-c2ccccc2Cl)oc1C (stereo unspecified)	71*	-5	-13	-9
Cc1ccc(-c2cc(C(=O)NCc3ccco3)no2)cc1	-8	-19	-6	10
Cc1ccccc1CS(=O)(=O)c1nnc([C@H](Cc2ccccc2)NC(=O)OC(C)(C)C)o1	19	9	75*	20
CCn1c(=O)cc(OCC(=O)NCc2ccco2)c2ccccc21	·	90*	?	-58
O=C(N/N=C/c1ccc(C(F)(F)F)cc1)c1ccc(O)cc1	78*	·	·	·
O=S(=O)(c1ccc(Oc2ccc(S(=O)(=O)N3CCOCC3)cc2)cc1)N1CCOCC1	-1	·	·	·
CCOC(=O)N1CCC(NC(=O)c2ccc(CS(=O)(=O)c3ccc(OC)cc3)o2)CC1	·	-32	85*	27
COc1ccccc1NC(=O)C1CC(=O)OC1c1ccccc1 (stereo unspecified)	3	-19	-4	45
CCN(/N=C/c1ccc(Cl)cc1)c1cc(=O)n(C)c(=O)[nH]1	62*	·	·	·
COCCCNC(=O)CN1C(=O)c2ccccc2C1=O	66*	-20	-22	11
O=[N+]([O-])/C=C\c1ccc(N2CCCC2)c(F)c1	20	·	·	·
O=S(=O)(c1cccc(-n2cnnn2)c1)N1CCOCC1	·	100*	?	?
CCN(CC)c1ccc2c(c1)oc(=O)c1c(Cl)cc(=O)oc12	-28	-8	-10	6
Cc1cc(C)cc(NC(=S)NC2CC3CCCC(C2)N3C2CC2)c1 (stereo unspecified)	100*	·	·	·
SMILES	E-sel TNF inh	TNFa cytotox	VCAM1 TNFa inh	F-actin modifier
O=C(Nc1ccccc1C(=O)N/N=C/c1ccco1)c1ccc(F)cc1	94*	·	·	·
Cc1ccnc(N2C(=O)C3C4CC(C(Br)C4Br)C3C2=O)c1 (stereo unspecified)	54*	1	-2	16
Cc1ccc(O)c(NC(=O)CCC2CCCCC2)c1	25	26	79*	-16
CC(=O)Nc1nc(-c2ccc3c(c2)CCN3S(C)(=O)=O)cs1	11	·	·	·
CCOC(=O)Cn1nnnc1CN(CCc1ccccc1)Cc1cc2cc(CC)ccc2[nH]c1=O	19	83*	?	·
CCOC(=O)C1C(c2cc(OC)c(O)c(OC)c2)NC(=S)NC1(O)C(F)(F)F (stereo unspecified)	72*	·	·	·
CN(C(=O)COC(=O)C1c2ccccc2Oc2ccccc21)C1CCS(=O)(=O)C1 (stereo unspecified)	·	-21	0	-5
CCc1nnc(NC(=O)CSc2nnc(COc3ccccc3)n2Cc2ccccc2)s1	10	45	-5	-22
COc1ccc(C2C(C(=O)Nc3cccnc3)=C(C)Nc3nc(-c4cccs4)nn32)cc1 (stereo unspecified)	100*	-31	17	-15
O=c1[nH]c2cc(NCCO)c([N+](=O)[O-])cc2[nH]1	73*	·	·	·
O=C1CCCC/C1=C/NCc1ccccc1	24	·	·	·

Source: PubChem BioAssay (Columbia University Molecular Screening Center)
